From ChEMBL document CHEMBL1961873, “Compounds: GSK PKIS; Assays: Nanosyn kinase panel” (2012) come the findings set out here.

One may read the inhibition as the change of the read-out against control, counted positive when it falls.

Test [1] addresses Sphingosine kinase 1 (Homo sapiens) (UniProt Q9NYA1). As to conditions: at 1 µM.
Test [2] concerns the target T1, Sphingosine kinase 2 (Homo sapiens) (UniProt Q9NRA0).
T1 sequence (whole entry): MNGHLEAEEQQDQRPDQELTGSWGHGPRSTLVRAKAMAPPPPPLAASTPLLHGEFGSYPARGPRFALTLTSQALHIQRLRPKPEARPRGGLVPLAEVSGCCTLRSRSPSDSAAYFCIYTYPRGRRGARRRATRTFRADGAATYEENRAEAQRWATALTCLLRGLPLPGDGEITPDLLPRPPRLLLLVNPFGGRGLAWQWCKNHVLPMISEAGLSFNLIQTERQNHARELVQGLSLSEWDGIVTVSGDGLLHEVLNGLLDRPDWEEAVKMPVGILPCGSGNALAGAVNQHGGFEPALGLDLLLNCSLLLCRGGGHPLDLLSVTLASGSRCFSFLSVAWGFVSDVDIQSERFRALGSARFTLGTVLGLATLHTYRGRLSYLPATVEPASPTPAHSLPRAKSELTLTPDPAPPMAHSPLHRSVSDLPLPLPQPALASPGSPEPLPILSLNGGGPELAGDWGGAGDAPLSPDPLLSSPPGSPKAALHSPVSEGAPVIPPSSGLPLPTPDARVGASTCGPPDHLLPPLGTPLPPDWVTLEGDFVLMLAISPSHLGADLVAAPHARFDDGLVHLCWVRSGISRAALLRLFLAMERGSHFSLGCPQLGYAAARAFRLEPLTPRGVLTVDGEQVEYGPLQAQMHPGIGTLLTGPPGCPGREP
The note with it: at 0.1 µM.

The target of test [3] is T1, Sphingosine kinase 2 (Homo sapiens). The note with it: at 1 µM.
Test [4] has as its target Casein kinase II subunit alpha (Homo sapiens) (UniProt P68400). The note with it: at 0.1 µM.
The target is the same in test [5]. As to conditions: at 1 µM.
The target in test [6] is T2, Inhibitor of nuclear factor kappa-B kinase subunit alpha (Homo sapiens) (UniProt O15111).
T2 sequence (whole entry): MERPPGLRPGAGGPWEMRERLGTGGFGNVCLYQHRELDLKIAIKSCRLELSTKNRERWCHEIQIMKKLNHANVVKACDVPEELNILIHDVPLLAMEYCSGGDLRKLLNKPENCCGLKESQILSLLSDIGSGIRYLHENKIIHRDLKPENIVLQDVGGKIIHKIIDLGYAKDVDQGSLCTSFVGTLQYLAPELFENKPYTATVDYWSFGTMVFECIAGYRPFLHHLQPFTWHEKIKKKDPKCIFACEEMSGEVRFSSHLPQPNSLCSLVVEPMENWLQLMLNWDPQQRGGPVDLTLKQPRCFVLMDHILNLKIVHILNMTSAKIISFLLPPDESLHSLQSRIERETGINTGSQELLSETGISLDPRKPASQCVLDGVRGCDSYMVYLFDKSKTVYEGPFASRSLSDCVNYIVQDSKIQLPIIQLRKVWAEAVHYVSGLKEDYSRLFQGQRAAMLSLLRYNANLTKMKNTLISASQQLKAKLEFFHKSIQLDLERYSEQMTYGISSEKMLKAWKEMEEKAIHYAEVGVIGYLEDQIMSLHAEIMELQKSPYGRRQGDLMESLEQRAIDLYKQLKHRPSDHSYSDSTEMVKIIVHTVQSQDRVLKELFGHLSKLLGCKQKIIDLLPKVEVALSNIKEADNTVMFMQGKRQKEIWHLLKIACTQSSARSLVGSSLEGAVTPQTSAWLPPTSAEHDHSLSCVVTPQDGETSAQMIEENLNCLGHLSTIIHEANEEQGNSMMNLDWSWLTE
As to conditions: at 0.1 µM.

In test [7] the target is T2, Inhibitor of nuclear factor kappa-B kinase subunit alpha (Homo sapiens). As to conditions: at 1 µM.
Test [8] has as its target T3, Inhibitor of nuclear factor kappa-B kinase subunit beta (Homo sapiens) (UniProt O14920).
T3 sequence (whole entry): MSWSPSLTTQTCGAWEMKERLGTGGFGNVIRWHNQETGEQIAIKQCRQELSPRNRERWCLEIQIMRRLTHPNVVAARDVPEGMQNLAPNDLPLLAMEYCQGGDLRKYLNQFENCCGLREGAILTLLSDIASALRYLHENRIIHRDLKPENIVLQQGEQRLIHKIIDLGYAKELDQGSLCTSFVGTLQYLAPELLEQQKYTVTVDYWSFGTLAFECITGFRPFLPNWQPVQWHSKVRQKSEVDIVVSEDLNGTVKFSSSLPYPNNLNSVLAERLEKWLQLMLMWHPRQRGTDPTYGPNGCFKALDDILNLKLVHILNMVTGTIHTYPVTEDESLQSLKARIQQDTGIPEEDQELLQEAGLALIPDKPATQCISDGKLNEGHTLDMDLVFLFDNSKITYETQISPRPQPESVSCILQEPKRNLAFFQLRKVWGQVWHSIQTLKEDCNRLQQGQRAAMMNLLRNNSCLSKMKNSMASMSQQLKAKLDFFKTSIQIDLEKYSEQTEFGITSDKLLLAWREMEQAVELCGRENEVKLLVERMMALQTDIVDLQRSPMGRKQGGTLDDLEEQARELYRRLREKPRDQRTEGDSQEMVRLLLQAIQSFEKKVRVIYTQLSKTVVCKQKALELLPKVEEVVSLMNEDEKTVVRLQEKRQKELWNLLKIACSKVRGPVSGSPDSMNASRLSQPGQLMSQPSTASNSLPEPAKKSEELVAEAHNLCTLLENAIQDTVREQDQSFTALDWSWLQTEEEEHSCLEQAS
The note with it: at 0.1 µM.

The target in test [9] is T3, Inhibitor of nuclear factor kappa-B kinase subunit beta (Homo sapiens). As to conditions: at 1 µM.
In test [10] the target is T4, Inhibitor of nuclear factor kappa-B kinase subunit epsilon (Homo sapiens) (UniProt Q14164).
T4 sequence (whole entry): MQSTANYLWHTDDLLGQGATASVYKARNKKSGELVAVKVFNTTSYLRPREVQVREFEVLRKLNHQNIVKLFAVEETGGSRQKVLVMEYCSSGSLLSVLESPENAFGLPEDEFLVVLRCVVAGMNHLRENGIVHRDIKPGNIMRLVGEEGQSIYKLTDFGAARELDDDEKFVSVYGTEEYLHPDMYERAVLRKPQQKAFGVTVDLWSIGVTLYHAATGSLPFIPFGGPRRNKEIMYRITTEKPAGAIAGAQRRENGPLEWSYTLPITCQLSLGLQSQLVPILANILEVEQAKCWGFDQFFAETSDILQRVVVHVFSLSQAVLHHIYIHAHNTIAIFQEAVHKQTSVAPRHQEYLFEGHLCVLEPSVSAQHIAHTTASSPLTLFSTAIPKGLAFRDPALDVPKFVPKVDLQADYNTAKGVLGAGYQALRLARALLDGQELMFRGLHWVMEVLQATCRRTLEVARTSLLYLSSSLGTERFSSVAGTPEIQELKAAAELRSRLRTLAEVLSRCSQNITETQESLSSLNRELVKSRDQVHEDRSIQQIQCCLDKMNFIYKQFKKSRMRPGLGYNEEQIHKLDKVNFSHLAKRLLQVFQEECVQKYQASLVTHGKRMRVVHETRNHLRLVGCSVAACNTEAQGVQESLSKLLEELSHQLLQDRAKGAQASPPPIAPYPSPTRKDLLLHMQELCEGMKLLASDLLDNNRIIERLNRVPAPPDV
As to conditions: at 0.1 µM.

Test [11] concerns the target T4, Inhibitor of nuclear factor kappa-B kinase subunit epsilon (Homo sapiens). As to conditions: at 1 µM.
The target of test [12] is T5, Serine/threonine-protein kinase Nek1 (Homo sapiens) (UniProt Q96PY6).
T5 sequence (whole entry): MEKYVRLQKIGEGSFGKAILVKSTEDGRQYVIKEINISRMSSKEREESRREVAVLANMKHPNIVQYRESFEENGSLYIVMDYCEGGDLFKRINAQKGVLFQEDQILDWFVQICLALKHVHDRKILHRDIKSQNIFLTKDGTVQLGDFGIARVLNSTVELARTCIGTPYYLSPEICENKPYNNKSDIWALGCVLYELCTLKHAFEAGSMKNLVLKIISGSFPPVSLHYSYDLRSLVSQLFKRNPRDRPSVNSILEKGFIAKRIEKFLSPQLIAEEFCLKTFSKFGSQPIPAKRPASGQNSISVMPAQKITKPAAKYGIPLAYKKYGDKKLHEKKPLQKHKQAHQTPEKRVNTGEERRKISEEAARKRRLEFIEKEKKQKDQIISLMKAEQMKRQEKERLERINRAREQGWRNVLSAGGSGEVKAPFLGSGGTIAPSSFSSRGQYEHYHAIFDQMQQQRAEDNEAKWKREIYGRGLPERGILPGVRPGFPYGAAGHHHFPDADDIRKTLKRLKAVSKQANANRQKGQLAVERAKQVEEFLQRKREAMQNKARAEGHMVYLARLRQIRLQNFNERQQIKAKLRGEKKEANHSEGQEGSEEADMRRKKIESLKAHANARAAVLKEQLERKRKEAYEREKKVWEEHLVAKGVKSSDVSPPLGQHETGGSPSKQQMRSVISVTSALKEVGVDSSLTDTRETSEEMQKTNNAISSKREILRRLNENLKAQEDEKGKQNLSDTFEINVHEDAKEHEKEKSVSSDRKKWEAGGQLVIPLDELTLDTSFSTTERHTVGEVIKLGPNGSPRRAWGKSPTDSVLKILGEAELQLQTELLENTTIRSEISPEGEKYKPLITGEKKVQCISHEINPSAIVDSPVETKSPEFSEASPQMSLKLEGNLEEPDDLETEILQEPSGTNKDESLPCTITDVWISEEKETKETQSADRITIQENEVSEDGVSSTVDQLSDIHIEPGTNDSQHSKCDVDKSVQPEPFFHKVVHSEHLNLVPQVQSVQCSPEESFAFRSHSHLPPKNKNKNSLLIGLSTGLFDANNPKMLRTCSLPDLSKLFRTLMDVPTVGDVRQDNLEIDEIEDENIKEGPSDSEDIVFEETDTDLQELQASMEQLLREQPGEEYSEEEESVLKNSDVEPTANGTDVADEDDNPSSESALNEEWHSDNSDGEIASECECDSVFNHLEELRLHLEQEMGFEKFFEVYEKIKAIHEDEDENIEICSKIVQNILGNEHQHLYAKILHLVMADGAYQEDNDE
The note with it: at 0.1 µM.

The target of test [13] is T5, Serine/threonine-protein kinase Nek1 (Homo sapiens). The note with it: at 1 µM.
For test [14], the target named is T6, Serine/threonine-protein kinase Nek2 (Homo sapiens) (UniProt P51955).
T6 sequence (whole entry): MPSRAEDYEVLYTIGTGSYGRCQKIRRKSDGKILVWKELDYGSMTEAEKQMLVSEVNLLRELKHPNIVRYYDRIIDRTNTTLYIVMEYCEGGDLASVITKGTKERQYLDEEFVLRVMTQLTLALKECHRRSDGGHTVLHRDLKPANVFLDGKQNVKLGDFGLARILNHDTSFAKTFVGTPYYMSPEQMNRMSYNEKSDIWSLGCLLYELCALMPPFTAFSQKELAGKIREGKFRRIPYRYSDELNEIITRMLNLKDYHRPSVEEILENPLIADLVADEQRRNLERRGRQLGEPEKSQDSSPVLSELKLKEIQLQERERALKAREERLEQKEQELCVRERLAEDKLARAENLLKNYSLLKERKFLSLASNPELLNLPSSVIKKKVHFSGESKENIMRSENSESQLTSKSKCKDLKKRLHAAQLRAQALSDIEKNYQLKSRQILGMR
The note with it: at 0.1 µM.

The target of test [15] is T6, Serine/threonine-protein kinase Nek2 (Homo sapiens). The note with it: at 1 µM.
The target in test [16] is Serine/threonine-protein kinase Nek6 (Homo sapiens) (UniProt Q9HC98). As to conditions: at 0.1 µM.
For test [17] the target is unchanged. The note with it: at 1 µM.
The target of test [18] is Serine/threonine-protein kinase Nek7 (Homo sapiens) (UniProt Q8TDX7). The note with it: at 0.1 µM.
Test [19] shares this target. As to conditions: at 1 µM.
In test [20] the target is T7, Serine/threonine-protein kinase Nek9 (Homo sapiens) (UniProt Q8TD19).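 Note: reported value is the mean percent inhibition of NEK9.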
T7 sequence (whole entry): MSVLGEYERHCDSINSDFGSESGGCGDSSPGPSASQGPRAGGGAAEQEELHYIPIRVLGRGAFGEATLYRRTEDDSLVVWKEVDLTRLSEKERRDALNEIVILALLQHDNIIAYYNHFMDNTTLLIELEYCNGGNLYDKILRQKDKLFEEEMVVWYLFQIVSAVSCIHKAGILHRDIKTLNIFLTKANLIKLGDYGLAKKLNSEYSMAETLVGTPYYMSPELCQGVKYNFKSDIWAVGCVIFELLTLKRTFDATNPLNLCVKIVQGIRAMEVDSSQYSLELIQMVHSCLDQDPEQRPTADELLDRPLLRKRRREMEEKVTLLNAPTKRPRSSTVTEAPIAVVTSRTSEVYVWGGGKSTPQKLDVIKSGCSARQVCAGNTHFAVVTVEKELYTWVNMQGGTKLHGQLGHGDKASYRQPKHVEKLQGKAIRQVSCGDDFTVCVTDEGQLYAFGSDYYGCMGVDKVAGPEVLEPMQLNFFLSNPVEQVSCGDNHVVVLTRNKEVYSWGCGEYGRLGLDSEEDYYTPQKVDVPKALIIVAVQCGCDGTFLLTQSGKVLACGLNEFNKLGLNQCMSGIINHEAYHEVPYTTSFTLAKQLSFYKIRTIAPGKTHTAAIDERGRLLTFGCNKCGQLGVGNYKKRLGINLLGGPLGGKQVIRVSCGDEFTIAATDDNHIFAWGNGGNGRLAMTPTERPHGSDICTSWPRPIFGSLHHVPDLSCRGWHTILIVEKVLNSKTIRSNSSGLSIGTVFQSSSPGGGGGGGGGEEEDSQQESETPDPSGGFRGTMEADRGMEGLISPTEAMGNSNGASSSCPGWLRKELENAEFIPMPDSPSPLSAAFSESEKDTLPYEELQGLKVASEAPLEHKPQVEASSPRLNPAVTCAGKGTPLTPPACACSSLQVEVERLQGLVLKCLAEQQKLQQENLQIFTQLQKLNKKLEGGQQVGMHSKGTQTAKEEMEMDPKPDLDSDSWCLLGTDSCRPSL
As to conditions: at 0.1 µM.

Casein kinase II subunit alpha (Homo sapiens), sequence (P68400 whole entry, looked up): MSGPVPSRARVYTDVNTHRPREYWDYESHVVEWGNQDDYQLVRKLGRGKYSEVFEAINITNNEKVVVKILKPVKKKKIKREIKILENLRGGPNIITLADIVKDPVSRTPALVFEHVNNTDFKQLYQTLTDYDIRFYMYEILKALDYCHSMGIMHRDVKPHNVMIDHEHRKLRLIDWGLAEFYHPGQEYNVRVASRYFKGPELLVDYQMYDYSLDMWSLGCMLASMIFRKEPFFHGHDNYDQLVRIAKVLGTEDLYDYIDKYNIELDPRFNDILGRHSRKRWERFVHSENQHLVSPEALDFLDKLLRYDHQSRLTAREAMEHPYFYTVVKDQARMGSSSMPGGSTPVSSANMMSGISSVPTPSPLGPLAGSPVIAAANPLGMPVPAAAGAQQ
Serine/threonine-protein kinase Nek7 (Homo sapiens), sequence (Q8TDX7 whole entry, looked up): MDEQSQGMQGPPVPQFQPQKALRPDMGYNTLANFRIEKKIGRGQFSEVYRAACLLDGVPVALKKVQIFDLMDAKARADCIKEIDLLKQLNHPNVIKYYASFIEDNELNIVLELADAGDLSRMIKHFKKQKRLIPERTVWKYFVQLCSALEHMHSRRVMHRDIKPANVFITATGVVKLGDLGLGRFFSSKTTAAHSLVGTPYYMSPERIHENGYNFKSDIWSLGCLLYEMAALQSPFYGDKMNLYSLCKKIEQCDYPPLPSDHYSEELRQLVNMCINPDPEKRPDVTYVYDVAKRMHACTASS
Serine/threonine-protein kinase Nek6 (Homo sapiens), sequence (Q9HC98 whole entry): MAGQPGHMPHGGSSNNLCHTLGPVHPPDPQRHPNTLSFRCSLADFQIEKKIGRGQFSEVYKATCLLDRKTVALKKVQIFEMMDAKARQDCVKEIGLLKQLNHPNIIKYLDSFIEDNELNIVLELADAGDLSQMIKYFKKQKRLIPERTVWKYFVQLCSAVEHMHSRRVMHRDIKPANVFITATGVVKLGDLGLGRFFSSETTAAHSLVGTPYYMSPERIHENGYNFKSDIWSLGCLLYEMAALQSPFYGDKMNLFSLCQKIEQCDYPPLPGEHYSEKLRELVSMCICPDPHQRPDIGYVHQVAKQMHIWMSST
Sphingosine kinase 1 (Homo sapiens), sequence (Q9NYA1 whole entry): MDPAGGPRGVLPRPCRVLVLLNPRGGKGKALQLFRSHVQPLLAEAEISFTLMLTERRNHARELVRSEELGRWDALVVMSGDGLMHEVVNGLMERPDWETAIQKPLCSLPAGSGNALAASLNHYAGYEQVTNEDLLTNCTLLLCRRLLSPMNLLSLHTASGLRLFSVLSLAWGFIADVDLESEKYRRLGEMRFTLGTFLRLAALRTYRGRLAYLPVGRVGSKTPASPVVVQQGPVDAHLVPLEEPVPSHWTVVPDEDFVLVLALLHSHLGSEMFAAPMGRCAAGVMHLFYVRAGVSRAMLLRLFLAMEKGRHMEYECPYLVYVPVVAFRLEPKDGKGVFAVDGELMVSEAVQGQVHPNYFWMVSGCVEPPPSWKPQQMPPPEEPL

On to `O=C(O[C@H]1CN[C@H](C#Cc2cc3ncnc(Nc4ccc(Cc5ccccc5)cc4)c3s2)C1)N1CCOCC1`, for which the inhibition is -1.06% in test [1]; -1.12% in test [2]; -1.6% in [3]; 6.95% in [4]; 1.52% in test [5]; 6.44% in test [6]. Moreover, the inhibition in test [7] was 1.74%; in [8] it was 4%; in [9], 0.81%; in test [10] it was 3.09%; in test [11] it was 3.15%; in [12] it was 1.41%. Besides, the inhibition in [13] was 1.96%; in test [14], 2.89%; in [15], 4.01%; in test [16], 1.71%; in test [17] it was 1.61%; in test [18] it was 2.18%. The inhibition in [19] was 2.21%; in [20], 4.6%.
